uPA surface inh: blocks generation of uPA at the cell surface; cell surface uPA generation assay, qHTS; Potency, µM (titrated, usually from 38.3 µM), without a hit: at the highest dose activity change, negative = inhibition, usual class: inhibitors; 330,000 compounds, 0.31% hits; active = well fitted inhibition curve with a large enough effect; inconclusive = small, poorly fitted or top-dose-only effect; inactive = no such curve, though single readings can be large or run the other way; tested in mouse RAW 264.7 cells; note: potency is the fitted concentration of half-maximal effect; % is set by controls: 0 for no effect and ±100 for the full control effect; nearly all actives have a fitted effect of over 55% in size
Giardia kill: Giardia lamblia killing; activity change, % at 7.66 µM, hits read low; 340,000 compounds, 0.15% hits; Giardia lamblia trophozoite viability; in the data active = activity change below about -80%; inconclusive = between about -30% and that limit;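 note: parasites exposed to compound for two days anaerobically before the ATP read; % is set by controls: 0 for no effect and ±100 for the full control effect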
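Media and compound were dispensed first, then trophozoites at 100 cells/well; plates sat 48 hrs at 37 deg C without oxygen before ATP luminescence reagent was added and read after 15-30 min at room temperature.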
SW480 rerep: induces DNA re-replication in SW480 colon adenocarcinoma cells; SW480 DNA re-replication, Hoechst DNA content imaging, 48 h; AID 624297; Potency, µM (series often up to 46.1 µM), for the others: top-dose re-replication activation, usual class: activators; 340,000 compounds, 1.8% hits; note: potency is the fitted concentration of half-maximal effect; % of control where 0% means no effect; nearly all actives have a fitted effect of over 55% in size
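Cells (250 per well) received 23 nL compound or DMSO by pin tool and were kept 48 hr at 37 C, 5% CO2. Nuclei were then stained with Hoechst for 40 min and scanned for DNA content.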
MCF10A rerep: DNA re-replication induction in MCF 10a cells; MCF 10A DNA re-replication, Hoechst nuclear intensity, 48 h; Potency, µM (top dose mostly 46.1 µM), for inactives: at the highest dose activity, positive = re-replication, most hits filed as activators; 350,000 compounds, 2.9% hits; note: potency is the fitted concentration of half-maximal effect; % of control where 0% means no effect; nearly all actives have a fitted effect of over 50% in size
An asterisk follows results filed as active; ? = inconclusive; nt = no result shown; [ ] = remark or other dose. Sampled rows, rich in hits. Any-hit rate of the full collection: about 4.3%. Unless noted, calls come from the whole dose curve; as a rule, active = well fitted activation curve with a large enough effect; inconclusive = small, poorly fitted or top-dose-only effect; inactive = no such curve, though single readings can be large or run the other way.

SMILES | uPA surface inh | Giardia kill | SW480 rerep | MCF10A rerep
CCc1ccc2nc(SCC(=O)Nc3ccccc3N3CCOCC3)c(C#N)cc2c1 | -5% | 33 | 3.7µM* | 3.7µM*
Cc1cc(SCC(=O)NN)c2cc(Br)ccc2n1 | 1% | -3 | ? | 9.2µM*
C/C(O)=C(\C#N)c1nc2ccccc2[nH]1 | -4% | -2 | -14%[9.22 µM] | 12%
CCOC(=O)c1cc2occc2n1Cc1ccc(F)cc1 | 0% | -14 | 1%[9.22 µM] | -3%
CCOC(=O)CNS(=O)(=O)c1ccc(F)cc1Br | nt | 4 | nt | nt
CCN1C(=O)c2cccc3c(S(=O)(=O)Nc4ccncc4)ccc1c23 | -2% | -13 | 0% | 1%
Cc1cc(OCc2cc(C(=O)N3CCC(Oc4cccnc4)CC3)no2)cc(C)c1Cl | -5% | -6 | 2% | 21µM*
COc1cc(NC(=O)Cn2cnc(S(=O)(=O)N3CCOCC3)c2)cc(OC)c1OC | 0% | -2 | 23% | 0%
CC1=NN(C(=O)c2nn(C)cc2Br)C(O)(C(F)(F)F)C1 (configuration not stated) | 0% | -23 | 13µM* | ?
COc1ccc(-c2ccc3c(N)c(C(=O)NC(C)C)sc3n2)cc1OC | -5% | 8 | 18µM* | 18µM*
N=c1c(C(=O)NCc2ccco2)cc2c(=O)n3ccccc3nc2n1Cc1ccccc1 | 3% | 6 | 15µM* | 18µM*
CCCc1ccc2oc(C(=O)NCCN3CCCC(C(N)=O)C3)c(C)c2c1 (configuration not stated) | -1% | 2 | 21% | 24%
O=C(NCCCN1CCOCC1)c1cc2c([nH]c3ccccc32)c(-c2cccc(Br)c2)n1 | ? | 25 | 16% | 4.6µM*
O=C(CSc1nc2ccc(Nc3nc(N4CCOCC4)nc(N4CCOCC4)n3)cc2s1)Nc1ccccc1F | 2% | 15 | 2.9µM* | 2.1µM*
O=C1C=CC(=O)N1CCNc1ncc(C(F)(F)F)cc1Cl | -15% | -2 | 8.2µM* | 5.8µM*
Cc1ccc(S(=O)(=O)Nc2ccc3c(c2)OCCO3)c(C)c1NS(C)(=O)=O | 0% | 0 | 9% | 7%
CC1(C)O[C@@H]2C[C@H]3[C@@H]4CCC5=CC(=O)C=C[C@]5(C)[C@H]4C(O)C[C@]3(C)[C@]2(C(=O)CO)O1 (some centres not stated) | nt | nt | 0% | -5%
CC(C)(C)c1cnnn1-c1ccc(C(=O)CCl)cc1 | -6% | -4 | ? | 16µM*
CC1=Nc2cc(C(=O)NCCCN3CCOCC3)ccc2Sc2c(C)ccc(C)c21 | -12% | 13 | 16µM* | ?
CC[C@@]1(C(=O)OC)N[C@H](CN(C)C(=O)c2ccc(C)cc2)[C@@H]2C(=O)N(C)C(=O)[C@@H]21 | 13% | -8 | -2% | 3%
c1ccc2c(c1)ccc1ccccc12 | -6% | 5 | -4% | -1%
Cc1c(C(=O)Nc2ccc(F)cc2)oc2ccc(S(=O)(=O)N3CCC4(CC3)OCCO4)cc12 | nt | 4 | 0% | 16%
Cc1cccc(C(=O)N2CCc3cc(-c4csc(NC(=O)CN5CCCC5)n4)ccc32)c1 | -17% | 13 | ? | 16µM*
COc1ccc(-c2cc(C(=O)Nc3ccccc3O)c3ccccc3n2)cc1OC | -5% | 32 | ? | 10%
COc1ccc(NC(=O)CCSc2nnnn2C)cc1 | 2% | 9 | -5% | 2%
SMILES | uPA surface inh | Giardia kill | SW480 rerep | MCF10A rerep
Cn1ncc2c(Nc3ccccc3Cl)nc(Nc3ccccc3Cl)nc21 | 4% | 1 | 23% | 18µM*
CCOC(=O)N1CCN(C(=O)c2ccc3c(c2)NC(=O)/C(=C\c2cccc(C)c2)S3)CC1 | 12% | ? | 26% | 18µM*
C[N+](C)(C)CC[N+]1(C)Cc2c(Cl)c(Cl)c(Cl)c(Cl)c2C1 | nt | nt | 3% | 8%
O=C(CSc1cccc2cccnc12)Nc1cc(C(=O)O)cc(C(=O)O)c1 | 4% | -2 | ? | 13%
COc1ccc2nc(NC(=O)c3ccc([N+](=O)[O-])o3)sc2c1 | -7% | -97* | 7.3µM* | 4.6µM*
CCn1c(N2CCN(C(=S)NCC(C)C)CC2)nc2ccccc21 | -5% | 9 | 17% | 18µM*
CC(=O)c1ccc(NC(=O)COC(=O)c2c3c(nc4ccccc24)/C(=C\c2cccs2)CCC3)cc1 | -15% | ? | 21µM* | 5.8µM*
COc1ccc(S(=O)(=O)N2CCOCC2)cc1NC(=O)C1CCCCN1S(=O)(=O)c1ccccc1 (configuration not stated) | -6% | 27 | -2% | -3%
O=C(Oc1c(CN2CCOCC2)cc(Cl)c2cccnc12)c1ccccc1 | -10% | -20 | 8.2µM* | ?
CC(=O)[C@@H]1[C@@H](C(=O)c2ccc(F)cc2)[C@]2(C(=O)Nc3ccccc32)[C@H]2C=Cc3cc(F)ccc3N12 | -2% | 3 | ? | 21µM*
COc1cccc2sc3cc(NCc4ccc(C)o4)ccc3c(=O)c12 | -28% | -11 | 18µM* | 21µM*
CC(C)(C)c1ccc(/C=C/C(=O)N2CCCCC2)cc1 | -4% | -9 | 12% | ?
Cc1cc(C)c2nc(/N=C(\N)NC(=O)Nc3ccccc3)nc(C)c2c1 | -3% | -6 | 9.2µM* | 21µM*
Cn1c(=O)c(-c2cc(=O)[nH][nH]2)c(O)c2ccccc21 | 1% | 7 | -1% | 2%
CCOC(=O)c1ccc(NC(=O)c2nc(S(=O)(=O)Cc3ccccc3)ncc2Cl)cc1 | -3% | 1 | -5% | 2.9µM*
COc1ccc(CNc2ncnc3nc[nH]c23)cc1 | nt | -15 | nt | nt
O=C(NCCN1C(=O)S/C(=C\c2ccc(Cl)cc2)C1=O)c1ccc(F)c(S(=O)(=O)N2CCOCC2)c1 | -3% | 17 | -1% | 2%
CCC(CC)C(=O)Nc1cccc(C(=O)N2CCCCCC2)c1 | 0% | 0 | ? | 21µM*
CCCOc1c(OC)cccc1C1CC(=O)Nc2cc3c(cc21)OCO3 (configuration not stated) | -12% | -6 | 16µM* | 5.8µM*
CC[C@@]1(O)CC2CN(CCc3c([nH]c4ccccc34)[C@](C(=O)OC)(c3cc4c(cc3OC)N(C)C3[C@@](O)(C(=O)OC)C(OC(C)=O)[C@]5(CC)C=CCN6CC[C@@]43C65)C2)C1 (some centres not stated) | nt | nt | 0.67µM* | ?
Nc1ccc(/C=C/c2ccc(N)cc2S(=O)(=O)O)c(S(=O)(=O)O)c1 | nt | nt | -3% | -10%
Cn1c2ccccc2c(=O)c2ccc(F)cc21 | -28% | 3 | 16µM* | ?
Cc1cc(NC(=O)OC2CCCCC2)ccc1[N+](=O)[O-] | 5% | 10 | 8% | ?
CCC(C)N(C(=O)CSc1nnc(C)n1C)C1CCS(=O)(=O)C1 (configuration not stated) | 4% | 15 | -117% | -1%
Cc1cc(C(=O)N/N=C2\CC(=O)c3ccccc32)c(C)n1-c1ccc(F)cc1 | 7% | 0 | 16µM* | 0%
O=C(Nc1ccc(Cl)cn1)c1cccc(F)c1 | -9% | -1 | 10µM* | 13µM*

Compound activity as filed in PubChem BioAssay.
